Test results published in PMC7862700, “An all-to-all approach to the identification of sequence-specific readers for epigenetic DNA modifications on cytosine”.

How the values were obtained:
Test in all cases: DAPPL (digital affinity profiling via proximity ligation, sequencing); 10 mM Tris-HCl pH 7.5, 50 mM NaCl, 1 mM DTT, 4% glycerol, room temperature, 30 min; GST-TFs on glutathione beads, 16-mer random dsDNA library, 0.1% formaldehyde crosslink after washing; high values mean tight binding
FLI1 = target: T1, FLI1 (Homo sapiens, UniProt Q01543 1-452); details: protein: recombinant; tags: N-terminal GST; dsDNA, one strand shown
T1 sequence: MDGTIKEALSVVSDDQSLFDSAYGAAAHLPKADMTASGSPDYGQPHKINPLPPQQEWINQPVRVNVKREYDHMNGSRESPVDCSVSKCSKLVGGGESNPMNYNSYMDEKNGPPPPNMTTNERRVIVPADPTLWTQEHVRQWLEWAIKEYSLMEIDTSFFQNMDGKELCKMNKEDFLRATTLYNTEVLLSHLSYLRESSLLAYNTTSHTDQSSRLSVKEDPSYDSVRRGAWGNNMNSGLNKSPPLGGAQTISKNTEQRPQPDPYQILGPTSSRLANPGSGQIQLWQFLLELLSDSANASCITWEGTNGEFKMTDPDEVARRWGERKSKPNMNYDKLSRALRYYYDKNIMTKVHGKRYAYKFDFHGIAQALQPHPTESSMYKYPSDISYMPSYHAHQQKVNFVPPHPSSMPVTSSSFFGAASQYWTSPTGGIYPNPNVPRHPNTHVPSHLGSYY
Outline: (§1)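 Human transcription factors fused to GST were expressed in yeast, captured on glutathione beads, given DNA barcodes and pooled with a GST-only negative control. Pools were incubated with 200 nmole of a 16-mer random double-stranded DNA library in Tris/NaCl/DTT/glycerol buffer at room temperature for 30 min. They were then washed, crosslinked with 0.1% formaldehyde, proximity-ligated (BsaI/T4 ligase, 1 h, 37 °C), PCR-amplified and sequenced on an Illumina NextSeq500. Binding signal is each 6-mer's read frequency for a factor divided by its frequency for the GST control.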

ELK1 = target: T2, ELK1 (Homo sapiens, UniProt P19419 1-428); details: protein: recombinant; tags: N-terminal GST; dsDNA, one strand shown
T2 sequence: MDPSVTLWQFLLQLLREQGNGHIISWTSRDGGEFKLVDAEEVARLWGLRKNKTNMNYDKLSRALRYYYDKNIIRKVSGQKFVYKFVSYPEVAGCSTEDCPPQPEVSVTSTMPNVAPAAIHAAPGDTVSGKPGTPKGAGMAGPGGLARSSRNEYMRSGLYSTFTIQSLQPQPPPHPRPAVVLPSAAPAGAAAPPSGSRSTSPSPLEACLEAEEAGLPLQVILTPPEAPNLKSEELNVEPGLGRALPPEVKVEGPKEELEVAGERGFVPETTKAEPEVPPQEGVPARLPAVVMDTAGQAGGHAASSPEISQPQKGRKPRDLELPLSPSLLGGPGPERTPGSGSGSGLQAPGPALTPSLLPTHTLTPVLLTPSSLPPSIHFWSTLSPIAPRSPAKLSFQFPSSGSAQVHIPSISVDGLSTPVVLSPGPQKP
Outline: as §1

GABPA = target: T3, GABPA (Homo sapiens, UniProt Q06546 1-454); details: protein: recombinant; tags: N-terminal GST; dsDNA, one strand shown
T3 sequence: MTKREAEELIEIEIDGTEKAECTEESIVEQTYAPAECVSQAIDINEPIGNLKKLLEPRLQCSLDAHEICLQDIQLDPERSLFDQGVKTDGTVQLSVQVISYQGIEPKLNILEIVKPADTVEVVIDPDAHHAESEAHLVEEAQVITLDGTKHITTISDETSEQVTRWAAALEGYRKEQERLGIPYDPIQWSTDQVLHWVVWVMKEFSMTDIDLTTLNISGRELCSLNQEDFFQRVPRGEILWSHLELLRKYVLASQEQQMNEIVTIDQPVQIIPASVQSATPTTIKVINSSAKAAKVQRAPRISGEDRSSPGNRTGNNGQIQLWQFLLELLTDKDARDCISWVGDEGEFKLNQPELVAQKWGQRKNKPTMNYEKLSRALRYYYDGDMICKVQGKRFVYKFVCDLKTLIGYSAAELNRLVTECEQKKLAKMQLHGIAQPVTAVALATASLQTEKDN
Outline: as §1

ERG = target: T4, ERG (Homo sapiens, UniProt P11308 1-479); details: protein: recombinant; tags: N-terminal GST; dsDNA, one strand shown
T4 sequence: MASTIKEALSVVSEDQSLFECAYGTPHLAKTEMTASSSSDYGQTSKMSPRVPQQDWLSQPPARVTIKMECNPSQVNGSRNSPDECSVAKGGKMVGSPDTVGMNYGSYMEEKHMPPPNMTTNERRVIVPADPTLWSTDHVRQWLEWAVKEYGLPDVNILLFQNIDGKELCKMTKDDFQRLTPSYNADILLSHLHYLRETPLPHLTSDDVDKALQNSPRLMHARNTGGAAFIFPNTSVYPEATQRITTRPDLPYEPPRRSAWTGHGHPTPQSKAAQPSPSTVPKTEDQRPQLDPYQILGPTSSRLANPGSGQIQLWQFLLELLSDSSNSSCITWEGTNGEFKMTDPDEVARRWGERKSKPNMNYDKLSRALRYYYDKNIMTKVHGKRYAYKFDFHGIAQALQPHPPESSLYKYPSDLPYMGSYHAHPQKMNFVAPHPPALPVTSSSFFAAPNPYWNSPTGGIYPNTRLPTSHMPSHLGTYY
Outline: as §1

ELF1 = ELF1 (Homo sapiens, UniProt P32519 1-619); details: protein: recombinant; tags: N-terminal GST; dsDNA, one strand shown
Outline: as §1

EHF = target: T5, EHF (Homo sapiens, UniProt Q9NZC4 1-300); details: protein: recombinant; tags: N-terminal GST; dsDNA, one strand shown
T5 sequence: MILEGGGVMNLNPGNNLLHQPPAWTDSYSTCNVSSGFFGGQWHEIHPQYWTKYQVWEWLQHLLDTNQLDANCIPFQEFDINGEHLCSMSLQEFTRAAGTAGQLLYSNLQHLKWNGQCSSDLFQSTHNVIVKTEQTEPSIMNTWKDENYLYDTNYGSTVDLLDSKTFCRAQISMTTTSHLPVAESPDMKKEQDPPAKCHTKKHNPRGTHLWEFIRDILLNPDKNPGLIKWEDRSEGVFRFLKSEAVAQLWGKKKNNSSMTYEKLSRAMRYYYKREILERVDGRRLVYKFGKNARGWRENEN
Outline: as §1

SPI1 = SPI1 (Homo sapiens, UniProt P17947 1-270); details: protein: recombinant; tags: N-terminal GST; dsDNA, one strand shown
Outline: as §1

SPIB = SPIB (Homo sapiens, UniProt Q01892 1-262); details: protein: recombinant; tags: N-terminal GST; dsDNA, one strand shown
Outline: as §1

ELK3 = target: T6, ELK3 (Homo sapiens, UniProt P41970 1-407); details: protein: recombinant; tags: N-terminal GST; dsDNA, one strand shown
T6 sequence: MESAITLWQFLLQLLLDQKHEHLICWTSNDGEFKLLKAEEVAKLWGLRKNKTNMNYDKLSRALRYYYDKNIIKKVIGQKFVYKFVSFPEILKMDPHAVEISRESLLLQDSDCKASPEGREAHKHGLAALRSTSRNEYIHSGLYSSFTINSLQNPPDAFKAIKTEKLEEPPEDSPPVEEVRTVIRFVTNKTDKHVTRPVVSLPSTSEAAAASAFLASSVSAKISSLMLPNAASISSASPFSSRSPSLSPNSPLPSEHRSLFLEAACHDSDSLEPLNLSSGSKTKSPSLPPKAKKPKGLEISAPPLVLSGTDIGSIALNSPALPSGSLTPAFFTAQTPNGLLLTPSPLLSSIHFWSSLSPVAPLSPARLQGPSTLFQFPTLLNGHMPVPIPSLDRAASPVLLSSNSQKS
Outline: as §1

FEV = target: T7, FEV (Homo sapiens, UniProt Q99581 1-238); details: protein: recombinant; tags: N-terminal GST; dsDNA, one strand shown
T7 sequence: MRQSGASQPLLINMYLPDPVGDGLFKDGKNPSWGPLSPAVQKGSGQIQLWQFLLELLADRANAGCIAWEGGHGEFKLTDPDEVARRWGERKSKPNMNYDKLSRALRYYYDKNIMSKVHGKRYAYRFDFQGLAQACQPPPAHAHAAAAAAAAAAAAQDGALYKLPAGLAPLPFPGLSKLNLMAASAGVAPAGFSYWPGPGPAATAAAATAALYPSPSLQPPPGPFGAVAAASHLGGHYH
Outline: as §1

ETV5 = ETV5 (Homo sapiens, UniProt P41161 1-510); details: protein: recombinant; tags: N-terminal GST; dsDNA, one strand shown
Outline: as §1

HSF1 = HSF1 (Homo sapiens, UniProt Q00613 1-529); details: protein: recombinant; tags: N-terminal GST; chain copies: 3; dsDNA, one strand shown
Outline: as §1

SPIC = target: T8, SPIC (Homo sapiens, UniProt Q8N5J4 1-248); details: protein: recombinant; tags: N-terminal GST; dsDNA, one strand shown
T8 sequence: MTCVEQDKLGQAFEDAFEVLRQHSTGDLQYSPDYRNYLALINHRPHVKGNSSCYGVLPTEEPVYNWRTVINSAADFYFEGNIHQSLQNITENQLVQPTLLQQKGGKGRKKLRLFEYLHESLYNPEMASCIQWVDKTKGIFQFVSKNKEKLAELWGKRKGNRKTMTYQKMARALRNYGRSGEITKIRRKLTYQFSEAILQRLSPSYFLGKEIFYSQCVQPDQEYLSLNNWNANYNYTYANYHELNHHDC
Outline: as §1

ELF4 = ELF4 (Homo sapiens, UniProt Q99607 1-663); details: protein: recombinant; tags: N-terminal GST; dsDNA, one strand shown
Outline: as §1

ELK4 = target: T9, ELK4 (Homo sapiens, UniProt P28324-2 1-405); details: protein: recombinant; tags: N-terminal GST; dsDNA, one strand shown
T9 sequence: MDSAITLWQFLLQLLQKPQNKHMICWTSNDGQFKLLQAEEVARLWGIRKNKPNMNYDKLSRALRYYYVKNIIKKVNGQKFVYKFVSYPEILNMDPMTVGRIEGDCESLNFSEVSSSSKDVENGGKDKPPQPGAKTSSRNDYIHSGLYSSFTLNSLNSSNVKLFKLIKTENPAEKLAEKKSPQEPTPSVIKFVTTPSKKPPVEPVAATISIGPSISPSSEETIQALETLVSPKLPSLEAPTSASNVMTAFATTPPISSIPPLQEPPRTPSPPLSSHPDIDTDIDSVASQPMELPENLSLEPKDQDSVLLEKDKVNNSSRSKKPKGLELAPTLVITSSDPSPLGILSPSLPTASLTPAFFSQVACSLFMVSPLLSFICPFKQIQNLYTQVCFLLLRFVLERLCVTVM
Outline: as §1

ETV2 = target: T10, ETV2 (Homo sapiens, UniProt O00321 1-342); details: protein: recombinant; tags: N-terminal GST; dsDNA, one strand shown
T10 sequence: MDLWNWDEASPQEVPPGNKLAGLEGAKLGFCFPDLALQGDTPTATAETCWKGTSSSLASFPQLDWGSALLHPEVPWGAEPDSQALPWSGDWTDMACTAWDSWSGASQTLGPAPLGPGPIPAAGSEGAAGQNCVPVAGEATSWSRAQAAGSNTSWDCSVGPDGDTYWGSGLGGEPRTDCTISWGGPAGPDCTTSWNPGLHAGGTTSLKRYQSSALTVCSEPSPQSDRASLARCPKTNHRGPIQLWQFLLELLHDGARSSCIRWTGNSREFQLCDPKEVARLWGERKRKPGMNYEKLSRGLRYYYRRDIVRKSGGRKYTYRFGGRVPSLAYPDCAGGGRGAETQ
Outline: as §1

ELF3 = target: T11, ELF3 (Homo sapiens, UniProt P78545 1-371); details: protein: recombinant; tags: N-terminal GST; dsDNA, one strand shown
T11 sequence: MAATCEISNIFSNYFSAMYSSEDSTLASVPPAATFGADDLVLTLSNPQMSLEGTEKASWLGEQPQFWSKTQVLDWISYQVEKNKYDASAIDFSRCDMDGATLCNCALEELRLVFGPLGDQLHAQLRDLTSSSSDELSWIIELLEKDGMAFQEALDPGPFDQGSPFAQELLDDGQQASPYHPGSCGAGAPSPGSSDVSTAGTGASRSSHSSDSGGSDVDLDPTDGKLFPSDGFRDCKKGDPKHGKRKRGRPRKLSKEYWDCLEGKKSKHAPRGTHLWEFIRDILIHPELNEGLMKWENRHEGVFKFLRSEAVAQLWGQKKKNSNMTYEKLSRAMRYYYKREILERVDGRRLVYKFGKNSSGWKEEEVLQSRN
Outline: as §1

CRX = CRX (Homo sapiens, UniProt O43186 1-299); details: protein: recombinant; tags: N-terminal GST; dsDNA, one strand shown
Outline: as §1

ETV1 = ETV1 (Homo sapiens, UniProt P50549 1-477); details: protein: recombinant; tags: N-terminal GST; dsDNA, one strand shown
Outline: as §1

Chain of ELF4 (Q99607 whole entry): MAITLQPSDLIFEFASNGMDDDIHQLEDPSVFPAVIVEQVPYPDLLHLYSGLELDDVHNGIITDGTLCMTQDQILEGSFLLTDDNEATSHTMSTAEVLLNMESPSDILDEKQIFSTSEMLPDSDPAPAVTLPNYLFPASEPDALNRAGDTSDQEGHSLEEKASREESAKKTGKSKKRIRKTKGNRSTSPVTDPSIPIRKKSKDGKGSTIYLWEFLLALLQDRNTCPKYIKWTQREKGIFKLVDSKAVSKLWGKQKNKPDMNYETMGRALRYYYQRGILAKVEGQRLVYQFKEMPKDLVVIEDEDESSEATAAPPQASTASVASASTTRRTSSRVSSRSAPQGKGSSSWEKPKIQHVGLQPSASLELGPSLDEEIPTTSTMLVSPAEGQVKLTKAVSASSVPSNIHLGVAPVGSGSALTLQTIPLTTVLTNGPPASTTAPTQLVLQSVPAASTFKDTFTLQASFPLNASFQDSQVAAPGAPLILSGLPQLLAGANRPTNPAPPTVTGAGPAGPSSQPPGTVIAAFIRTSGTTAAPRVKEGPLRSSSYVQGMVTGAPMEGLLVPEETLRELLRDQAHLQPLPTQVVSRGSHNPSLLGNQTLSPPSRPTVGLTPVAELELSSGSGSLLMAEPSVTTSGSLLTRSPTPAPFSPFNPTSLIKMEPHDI
Chain of SPIB (Q01892 whole entry): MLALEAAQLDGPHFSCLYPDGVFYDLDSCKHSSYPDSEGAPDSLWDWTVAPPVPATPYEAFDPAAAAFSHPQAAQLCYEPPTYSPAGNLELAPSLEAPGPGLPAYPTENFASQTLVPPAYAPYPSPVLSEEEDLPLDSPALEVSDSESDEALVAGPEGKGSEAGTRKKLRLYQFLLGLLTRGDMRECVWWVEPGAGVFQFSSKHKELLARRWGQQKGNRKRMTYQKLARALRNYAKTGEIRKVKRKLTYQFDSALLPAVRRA
Chain of ELF1 (P32519 whole entry): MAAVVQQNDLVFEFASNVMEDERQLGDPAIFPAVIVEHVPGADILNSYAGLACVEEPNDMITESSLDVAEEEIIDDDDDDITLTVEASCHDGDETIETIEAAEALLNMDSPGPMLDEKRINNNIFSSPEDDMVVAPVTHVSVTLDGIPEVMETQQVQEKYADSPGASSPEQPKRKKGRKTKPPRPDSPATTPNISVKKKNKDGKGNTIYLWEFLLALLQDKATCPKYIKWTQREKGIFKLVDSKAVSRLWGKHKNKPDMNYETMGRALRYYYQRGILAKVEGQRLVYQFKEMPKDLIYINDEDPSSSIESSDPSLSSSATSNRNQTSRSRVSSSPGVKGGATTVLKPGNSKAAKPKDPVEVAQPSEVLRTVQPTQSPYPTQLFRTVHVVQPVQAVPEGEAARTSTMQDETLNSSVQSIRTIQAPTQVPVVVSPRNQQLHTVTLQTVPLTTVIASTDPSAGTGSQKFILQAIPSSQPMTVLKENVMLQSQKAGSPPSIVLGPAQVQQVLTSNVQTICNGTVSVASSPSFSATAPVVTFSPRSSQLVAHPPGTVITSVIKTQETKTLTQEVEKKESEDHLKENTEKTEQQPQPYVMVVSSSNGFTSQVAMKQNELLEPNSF
Chain of ETV5 (P41161 whole entry): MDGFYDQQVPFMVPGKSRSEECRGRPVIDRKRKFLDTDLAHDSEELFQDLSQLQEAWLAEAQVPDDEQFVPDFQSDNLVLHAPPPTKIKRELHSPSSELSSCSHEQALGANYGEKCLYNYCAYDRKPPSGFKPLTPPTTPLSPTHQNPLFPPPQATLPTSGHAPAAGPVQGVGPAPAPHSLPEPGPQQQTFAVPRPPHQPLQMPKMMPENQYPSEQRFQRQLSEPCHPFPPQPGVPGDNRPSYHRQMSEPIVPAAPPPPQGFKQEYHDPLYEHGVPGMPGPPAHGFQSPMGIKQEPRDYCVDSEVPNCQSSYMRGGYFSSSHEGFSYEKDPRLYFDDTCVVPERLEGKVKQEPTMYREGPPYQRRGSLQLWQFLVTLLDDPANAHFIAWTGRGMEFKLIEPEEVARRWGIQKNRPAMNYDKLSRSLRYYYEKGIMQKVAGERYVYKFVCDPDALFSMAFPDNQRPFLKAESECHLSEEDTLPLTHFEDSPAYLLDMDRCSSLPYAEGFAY
Chain of HSF1 (Q00613 whole entry): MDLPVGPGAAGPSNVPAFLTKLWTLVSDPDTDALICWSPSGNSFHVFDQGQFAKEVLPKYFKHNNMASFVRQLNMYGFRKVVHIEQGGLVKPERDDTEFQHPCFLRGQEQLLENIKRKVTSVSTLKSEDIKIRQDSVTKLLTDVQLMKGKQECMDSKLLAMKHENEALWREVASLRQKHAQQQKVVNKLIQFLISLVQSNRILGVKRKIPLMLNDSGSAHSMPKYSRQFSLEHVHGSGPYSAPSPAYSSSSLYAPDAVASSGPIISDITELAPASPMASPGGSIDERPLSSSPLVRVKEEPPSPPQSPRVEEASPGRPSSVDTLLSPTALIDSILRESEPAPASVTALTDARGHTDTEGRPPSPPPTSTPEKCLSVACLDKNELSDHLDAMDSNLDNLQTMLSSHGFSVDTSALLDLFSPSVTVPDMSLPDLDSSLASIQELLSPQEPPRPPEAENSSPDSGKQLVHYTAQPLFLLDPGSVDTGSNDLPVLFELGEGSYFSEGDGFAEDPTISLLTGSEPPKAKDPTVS
Chain of CRX (O43186 whole entry): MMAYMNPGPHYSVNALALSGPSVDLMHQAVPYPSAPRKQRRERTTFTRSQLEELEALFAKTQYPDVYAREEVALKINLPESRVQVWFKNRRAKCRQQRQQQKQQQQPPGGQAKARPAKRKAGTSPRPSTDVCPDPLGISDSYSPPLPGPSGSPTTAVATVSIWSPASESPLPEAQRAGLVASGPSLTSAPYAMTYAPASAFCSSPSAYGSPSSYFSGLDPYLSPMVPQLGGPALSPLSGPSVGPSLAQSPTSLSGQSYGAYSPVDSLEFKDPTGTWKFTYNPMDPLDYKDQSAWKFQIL
Chain of ETV1 (P50549 whole entry): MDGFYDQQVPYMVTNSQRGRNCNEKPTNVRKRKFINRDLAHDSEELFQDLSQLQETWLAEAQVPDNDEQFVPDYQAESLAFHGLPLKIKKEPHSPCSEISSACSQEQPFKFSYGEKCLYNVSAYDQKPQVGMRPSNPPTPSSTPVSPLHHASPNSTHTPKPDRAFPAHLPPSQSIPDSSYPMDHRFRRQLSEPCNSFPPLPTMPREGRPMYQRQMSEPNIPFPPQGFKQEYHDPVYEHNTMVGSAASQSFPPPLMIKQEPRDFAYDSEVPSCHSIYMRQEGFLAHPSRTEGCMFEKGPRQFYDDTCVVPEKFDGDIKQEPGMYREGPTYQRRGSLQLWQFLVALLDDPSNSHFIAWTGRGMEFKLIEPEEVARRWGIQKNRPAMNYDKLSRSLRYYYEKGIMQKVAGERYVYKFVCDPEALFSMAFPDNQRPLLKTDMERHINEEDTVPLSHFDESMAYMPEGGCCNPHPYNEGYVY

## CCTACG
FLI1
  binding signal: 1.34 fold enrichment (6-mer frequency, TF over GST control)
ELK1
  binding signal: 1.41 fold enrichment (6-mer frequency, TF over GST control)
GABPA
  binding signal: 1.39 fold enrichment (6-mer frequency, TF over GST control)
ERG
  binding signal: 1.33 fold enrichment (6-mer frequency, TF over GST control)
ELF1
  binding signal: 1.32 fold enrichment (6-mer frequency, TF over GST control)
EHF
  binding signal: 1.35 fold enrichment (6-mer frequency, TF over GST control)
SPI1
  binding signal: 1.25 fold enrichment (6-mer frequency, TF over GST control)
SPIB
  binding signal: 1.32 fold enrichment (6-mer frequency, TF over GST control)
ELK3
  binding signal: 1.68 fold enrichment (6-mer frequency, TF over GST control)
FEV
  binding signal: 1.48 fold enrichment (6-mer frequency, TF over GST control)
ETV5
  binding signal: 1.32 fold enrichment (6-mer frequency, TF over GST control)
HSF1
  binding signal: 1.21 fold enrichment (6-mer frequency, TF over GST control)
SPIC
  binding signal: 1.37 fold enrichment (6-mer frequency, TF over GST control)
ELF4
  binding signal: 1.37 fold enrichment (6-mer frequency, TF over GST control)
ELK4
  binding signal: 1.38 fold enrichment (6-mer frequency, TF over GST control)
ETV2
  binding signal: 1.44 fold enrichment (6-mer frequency, TF over GST control)
ELF3
  binding signal: 1.5 fold enrichment (6-mer frequency, TF over GST control)
CRX
  binding signal: 1.11 fold enrichment (6-mer frequency, TF over GST control)
ETV1
  binding signal: 1.47 fold enrichment (6-mer frequency, TF over GST control)
